Consider 5 molecules from PubChem BioAssay (NCATS).

Assay [1] in a line: qHTS drug screen for cell cycle checkpoint inhibitors in PARPi-resistant BRCA-mutant ovarian cancer cell lines. (AID 1963452; calls by dose curve). The settings on record: PEO1/OlaR viability, CellTiter-Glo luminescence, 96 h; for Z-AUC: stronger effect = lower value. The method in brief:
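PEO1, PEO4 and PEO1/OlaR ovarian cancer cells, 600 per well, exposed 96 h at 37C to a dilution series. Viability read by CellTiter-Glo luminescence, normalized to DMSO and empty wells; activity summarized as Z-AUC.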

Assay [2] in a line: qHTS for identification of novel therapeutic agents for treatment of microphthalmiaassociated transcription factor (MiT) renal cell carcinoma (RCC) (AID 1963991; calls by dose curve). The settings on record: CellTiter-Glo, 48 h; for z-score: stronger effect = lower value. The method in brief: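 Viability of three TFE3-fusion renal carcinoma lines measured by CellTiter-Glo after 48 h treatment with each of 1912 compounds at 11 concentrations. Responses scaled between DMSO (100%) and empty wells (0%) before curve fitting.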

Assay [3] is described as follows: qHTS profiling for inhibitors of Plasmodium falciparum proliferation (AID 504749).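 For activity, negative = inhibition: 0% = DMSO vehicle and full inhibition = artemisinin control.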 Note: nearly all actives have a fitted effect of over 60% in size. The settings on record: P. falciparum in erythrocytes, SYBR Green DNA, 72 h. The method in brief:
(§1)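 Three-day growth assay of blood-stage parasites in erythrocytes (0.3% parasitemia, 2.5% hematocrit) at 37 C, 5% CO2, quantified by SYBR Green DNA staining after overnight detergent lysis.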
Background: qHTS replaces the single test concentration by a dilution series.

For another assay, the system named is 3D7. The assay is described as above. The settings on record: P. falciparum in erythrocytes, SYBR Green DNA, 72 h; series mostly up to 28.7 µM. The method in brief:
as §1

For the next assay, the system named is 7G8. The description is as above. The settings on record: P. falciparum in erythrocytes, SYBR Green DNA, 72 h; series mostly up to 28.7 µM. The gist of the method:
as §1

A further assay relates to AA1029. Described as above. The settings on record: P. falciparum in erythrocytes, SYBR Green DNA, 72 h; series mostly up to 28.7 µM. The method in brief:
as §1

Another assay relates to AS120. The assay is described as above. The settings on record: P. falciparum in erythrocytes, SYBR Green DNA, 72 h; series mostly up to 28.7 µM. The gist of the method:
as §1

Another assay concerns ATS189. The assay is described as above. The settings on record: P. falciparum in erythrocytes, SYBR Green DNA, 72 h; series mostly up to 28.7 µM. The method in brief: as §1
The test system of the next assay is ATS95. The description is as above. The settings on record: P. falciparum in erythrocytes, SYBR Green DNA, 72 h; series mostly up to 28.7 µM. The gist of the method:
as §1

The next assay relates to C2A. Described as above. The settings on record: P. falciparum in erythrocytes, SYBR Green DNA, 72 h; series mostly up to 28.7 µM. The gist of the method: as §1
In a further assay the test system is CP185. Described as above. The settings on record: P. falciparum in erythrocytes, SYBR Green DNA, 72 h; series mostly up to 28.7 µM. The method in brief: as §1
The next assay relates to CP191. The assay is described as above. The settings on record: P. falciparum in erythrocytes, SYBR Green DNA, 72 h; series mostly up to 28.7 µM. The method in brief: as §1
A further assay relates to CP192. Described as above. The settings on record: P. falciparum in erythrocytes, SYBR Green DNA, 72 h; series mostly up to 28.7 µM. The method in brief:
as §1

Another assay concerns CP194. The assay is described as above. The settings on record: P. falciparum in erythrocytes, SYBR Green DNA, 72 h; series mostly up to 28.7 µM. The method in brief:
as §1

The next assay has as its system CP201. The assay is described as above. The settings on record: P. falciparum in erythrocytes, SYBR Green DNA, 72 h; series mostly up to 28.7 µM. The method in brief:
as §1

The test system of a further assay is CP211. The description is as above. The settings on record: P. falciparum in erythrocytes, SYBR Green DNA, 72 h; series mostly up to 28.7 µM. The gist of the method:
as §1

The subject of a further assay is CP215. Described as above. The settings on record: P. falciparum in erythrocytes, SYBR Green DNA, 72 h; series mostly up to 28.7 µM. The method in brief: as §1
The subject of a further assay is CP217. The description is as above. The settings on record: P. falciparum in erythrocytes, SYBR Green DNA, 72 h; series mostly up to 28.7 µM. The method in brief: as §1
The test system of another assay is CP203. Described as above. The settings on record: P. falciparum in erythrocytes, SYBR Green DNA, 72 h; series mostly up to 28.7 µM. The gist of the method:
as §1

[4] abbreviates: measured here: PEO1 parental Z-AUC.
Where [5] appears, read: TFE3-RCC UOK109 viability, measured here: UOK109 Z-AUC.
[6] abbreviates: TFE3-RCC viability, measured here: UOK124 Z-AUC.
Setting [7] is: TFE3-RCC viability, measured here: UOK145 Z-AUC.
Setting [8] is: at 28.7 µM (top of the series), parasite line A.
Where [9] appears, read: at 28.7 µM (top of the series), parasite line B.

Structures are written as SMILES. Records with an inconclusive call do not appear. Active and inactive are the calls of the source. Unless noted, calls come from the whole dose curve; as a rule, active = well fitted inhibition curve with a large enough effect; inconclusive = small, poorly fitted or top-dose-only effect; inactive = flat fitted curve, though single readings scatter.
Potency is the fitted concentration of half-maximal effect.

As to `O=P(O)(O)C(O)(Cn1ccnc1)P(=O)(O)O`, the results for the Z-AUC in assay [1], in assay [1] (setting [4]) and in assay [1] (measured here: PEO4 Z-AUC) were 1.02 (inactive), 1.58 and 2.08, respectively. In addition, the z-score in assay [2] (setting [5]) was found to be 0.735; in assay [2] (setting [6]), 1.17; in assay [2] (setting [7]) it was 1.01. Also, the activity, negative = inhibition is 8.24% (inactive) in assay [3] (setting [8]) and -1.43% (inactive) in [3] (setting [9]). Moreover, the Potency result with 3D7, with 7G8, in the assay on AA1029, in the assay with AS120, in the assay with ATS189 and in the assay with ATS95 was “inactive” in each case. Also, the Potency result in the assay on C2A, with CP185, with CP191, with CP192, in the assay on CP194 and in the assay with CP201 was “inactive” in each case. For the same molecule, the Potency entry with CP211, in the assay on CP215 and with CP217 was “inactive” in each case.

As for `CCOC(=O)C1=C(O)C(=O)N(Cc2ccccc2)C1`, the figures for the Z-AUC in [1], in [1] (setting [4]) and in assay [1] (measured here: PEO4 Z-AUC) were 1.25 (inactive), 1.01 and 1.38, respectively. Moreover, the z-score was 0.919 in [2] (setting [5]), 0.303 in assay [2] (setting [6]) and 0.693 in [2] (setting [7]).

With `CC(C)[C@H](N)C(=O)OCCOCn1cnc2c(=O)[nH]c(N)nc21`, the Z-AUC was 1.05 (inactive) in assay [1], 0.583 in assay [1] (setting [4]) and 0.722 in assay [1] (measured here: PEO4 Z-AUC). For the same molecule, the z-score stood at 0.0968 in assay [2] (setting [5]), 0.361 in [2] (setting [6]) and 0.522 in assay [2] (setting [7]). The activity, negative = inhibition is -1.13% (inactive) in assay [3] (setting [8]) and 7.31% (inactive) in assay [3] (setting [9]). Moreover, the Potency result with 3D7, with AA1029, with AS120, with ATS189, with ATS95 and with C2A was “inactive” throughout. Further, the Potency result in the assay on CP185, in the assay with CP191, with CP192, in the assay on CP194, with CP201 and in the assay on CP203 was “inactive” each time. Besides, the Potency entry in the assay on CP211, with CP215 and with CP217 was “inactive” in each case.

In the case of `CCCCc1ccc2nc(NC(=O)OC)[nH]c2c1`, the Potency in [1] is 0.0389 µM (active); in assay [2] (TFE3-RCC UOK109 viability, active = Z-AUC below -0.8 in all three lines), 0.0166 µM (active). In addition, the Z-AUC in assay [1] (setting [4]) is -1.68; in [1] (measured here: PEO4 Z-AUC), -1.66. The z-score was -1.8 in assay [2] (setting [5]), -3.11 in [2] (setting [6]) and -1.73 in assay [2] (setting [7]). In addition, the activity, negative = inhibition in assay [3] (at 12.8 µM (top of the series), parasite line A) was 2.35% (inactive); in [3] (at 12.8 µM (top of the series), parasite line B), 6.2% (inactive). For the same molecule, the Potency result with 3D7, in the assay on 7G8, with AA1029, with AS120, in the assay with ATS189 and in the assay with ATS95 was “inactive” each time. The Potency entry in the assay with C2A, in the assay on CP185, with CP191, in the assay on CP192, with CP194 and in the assay on CP201 was “inactive” each time. Moreover, the Potency result in the assay with CP203, in the assay with CP211, in the assay on CP215 and in the assay with CP217 was “inactive” in each case.

On to `COC(=O)C1=C(C)NC(C)=C(C(=O)OCCCN2CCC(c3ccccc3)(c3ccccc3)CC2)C1c1cccc([N+](=O)[O-])c1` (centres undefined), for which the figures for the Z-AUC in assay [1], in [1] (setting [4]) and in [1] (measured here: PEO4 Z-AUC) were 0.516 (inactive), 0.68 and 0.403, respectively. The z-score in [2] (setting [5]) worked out at 1.29; in assay [2] (setting [6]), 0.568; in assay [2] (setting [7]), 0.759. Besides, the Potency in assay [3] (parasite line A) is 4.47 µM (active); in assay [3] (parasite line B), 6.31 µM (active); in the assay on 3D7 it was 2.82 µM (active); with 7G8, 2 µM (active); with AA1029 it was 4.47 µM (active); in the assay on AS120, 2.82 µM (active). Besides, the Potency in the assay on ATS189 was 4.47 µM (active); in the assay on ATS95, 5.01 µM (active); in the assay with C2A, 3.98 µM (active); with CP185 it was 7.08 µM (active); in the assay on CP191 it was 4.47 µM (active); with CP194, 5.36 µM (active). Besides, the Potency in the assay on CP201 is 9.53 µM (active); in the assay with CP211, 6.01 µM (active); with CP215, 6.75 µM (active); in the assay on CP217, 3.55 µM (active).
